ALDH1A1 inh: inhibitors of human aldehyde dehydrogenase 1A1 | Purified ALDH1A1, NADH fluorescence, propionaldehyde substrate | 220,000 tested, 7.3% active | AID 1030 | Potency, µM (top dose mostly 75.3 µM), usual class: inhibitors | P00352; active = well fitted inhibition curve with a large enough effect, not every such curve was filed as active; inconclusive = small, poorly fitted or top-dose-only effect, or another doubt; inactive = no such curve, though single readings can be large or run the other way
Target sequence (P00352 whole entry, looked up): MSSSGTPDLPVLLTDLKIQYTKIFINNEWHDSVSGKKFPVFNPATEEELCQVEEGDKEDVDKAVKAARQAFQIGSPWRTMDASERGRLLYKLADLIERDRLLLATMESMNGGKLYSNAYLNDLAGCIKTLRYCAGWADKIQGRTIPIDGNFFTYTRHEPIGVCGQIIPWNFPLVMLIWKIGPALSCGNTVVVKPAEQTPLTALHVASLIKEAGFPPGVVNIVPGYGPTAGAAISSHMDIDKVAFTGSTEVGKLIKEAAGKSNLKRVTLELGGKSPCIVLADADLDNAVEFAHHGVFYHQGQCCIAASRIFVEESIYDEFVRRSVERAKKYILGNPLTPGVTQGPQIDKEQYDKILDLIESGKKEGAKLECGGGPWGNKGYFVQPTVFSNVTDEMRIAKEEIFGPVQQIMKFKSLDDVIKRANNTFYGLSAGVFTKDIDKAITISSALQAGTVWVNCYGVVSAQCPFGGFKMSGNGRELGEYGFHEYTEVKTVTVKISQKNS
NPSR antag: neuropeptide S receptor (human) antagonism, cAMP. Q6W5P4. CHO-NPSR cells, cAMP TR-FRET, antagonist mode. Potency, µM (highest dose often 38.3 µM), most hits filed as inhibitors. 220,000 tested, 1% active. AID 1461; note: nearly all actives have a fitted effect of over 50% in size
ALOX12 inhib: 12-hLO (ALOX12) enzyme inhibition. Potency, µM (highest dose often 57.1 µM), usual class: inhibitors. purified 12-hLO, xylenol orange hydroperoxide absorbance. AID 1452. 150,000 tested, 0.12% active; note: nearly all actives have a fitted effect of over 55% in size
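Purified human 12hLO (150 nM), preincubated 15 min with compound, then 40 uM arachidonic acid for 30 min, room temperature, Hepes pH 7.0 with 0.01% Triton X-100. Hydroperoxide detected by ferrous iron/xylenol orange; 573/405 nm absorbance ratio gives reaction progress.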
IMPase Li inh: membrane-permeable IMPase blocker, potentiated with lithium; 210,000 tested, 0.35% active; AID 1457; CHO-M1 cells, IP1 TR-FRET (IP-One), carbachol + lithium; Potency, µM (highest dose often 59.4 µM), usual class: inhibitors;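 note: IP1 builds up when IMPase is blocked and the TR-FRET signal falls; nearly all actives have a fitted effect of over 50% in size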
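Test compounds were applied to CHO-M1 cells previously cultured for 16–30 h at 2000 per well. A small lithium amount accompanied them; after 30 min at 37C, IP1 was quantified by TR-FRET.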
HPGD block: HPGD (human) dehydrogenase inhibition | purified HPGD, NADH fluorescence kinetic, PGE2 substrate | Potency, µM, most hits filed as inhibitors | AID 894 | 150,000 tested, 4.3% active | P15428; active = well fitted inhibition curve with a large enough effect, not every such curve was filed as active; inconclusive = small, poorly fitted or top-dose-only effect, or another doubt; inactive = no such curve, though single readings can be large or run the other way
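20 nM HPGD preincubated 15 min at room temperature with compound in 50 mM Tris-HCl pH 8, 0.01% Tween 20. Started with 1 mM NAD+ and 30 uM prostaglandin E2; NADH fluorescence (360/450 nm) read 5 times over 30-s intervals, last minus first.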
IMPase cell inh: cell-permeable inhibitors of inositol monophosphatase (IMPase); P97697; CHO-M1 cells, IP1 accumulation, HTRF TR-FRET ratio; inhibition (IP1 accumulation), % at 46.1 µM; 120,000 tested, under 10 active; active = well fitted curve in the direction sought with a large enough effect in the signal ratio, not every such curve was filed as active; inconclusive = small, poorly fitted or top-dose-only effect, or a change in a side signal; inactive = no such curve, though single readings can be large or run the other way; the % refers to the signal ratio;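 note: cells stimulated with carbachol in lithium chloride buffer; higher means more IMPase inhibition seen as more IP1 and lower FRET ratio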
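Seeded CHO-M1 cells were dosed with compound at up to 46 uM, stimulated with carbachol for 30 min, then lysed in IP-One detection reagents. Higher IP1 lowers the TR-FRET signal.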
Numbers stand for hits; . = inactive; ? = inconclusive; / = no result given; [ ] = remark or other dose. Sampled rows, rich in hits. Any-hit rate of the full collection: about 8.9%. Unless noted, calls come from the whole dose curve; as a rule, active = well fitted curve in the direction sought with a large enough effect; inconclusive = small, poorly fitted or top-dose-only effect, or another doubt; inactive = no such curve, though single readings can be large; an effect the other way counts as inactive or inconclusive.

SMILES	ALDH1A1 inh	NPSR antag	ALOX12 inhib	IMPase Li inh	HPGD block	IMPase cell inh
CN(Cc1ccccc1)C(=O)CSc1nc2ccccc2c(=O)n1Cc1ccco1	7.9µM	?	.	.	.	.
CC(C)CC(=O)N1CCN(Cc2cccc(F)c2)CC1	.	.	.	.	.	.
COc1ccc(-c2c(O)c(C#N)c(-c3ccccc3)n(-c3ccc(OC)cc3)c2=O)cc1	.	.	.	.	.	/
Cc1cccc(NC(=O)NCCN2C(=O)C3C4C=CC(C4)C3C2=O)c1 (stereo not drawn)	?	.	.	.	.	.
CC(C)C1S/C(=N/N=C/c2ccco2)NC1=O (stereo not drawn)	/	.	.	.	12.6µM	.
COc1ccc(NC(=O)CSc2nc3ccccc3c(=O)n2CCC(=O)N2CCCCC2)cc1	16µM	.	.	.	.	.
O=C(Nc1nccs1)c1csc2c1CCCC2	?	.	.	.	25µM	/
O=[N+]([O-])c1ccc(NC2CCN(Cc3ccccc3)CC2)c([N+](=O)[O-])c1	.	.	/	.	/	/
CC(=O)Nc1ccc(Nc2nc(Cl)nc(Nc3ccc(NC(C)=O)cc3)n2)cc1	.	.	/	.	/	/
O=C(Cc1ccccc1)Nc1ccccc1CO	?	.	.	.	14.1µM	.
COc1ccc(N2CCCn3c2nc2c3c(=O)n(Cc3ccccc3F)c(=O)n2C)c(OC)c1	11µM	.	.	.	?	.
CCCC(O)(CCN(C)C)c1ccc(OC)cc1 (stereo not drawn)	10µM	.	.	.	.	.
Cc1[nH]c2ccccc2c1C(=O)COC(=O)c1cccc(S(=O)(=O)N2CCCCC2)c1	.	.	.	.	.	/
Cn1c(=O)c(=O)n(C)c2cc(S(=O)(=O)Nc3ccc4c(c3)OCCO4)ccc21	.	.	.	.	25µM	.
Cn1c(=O)c2c(ncn2CC(=O)N/N=C/C=C/c2ccco2)n(C)c1=O	/	.	/	/	/	/
Cc1ccc(NC(=S)NCc2ccc3[nH]c4c(c3c2)CCCC4)cc1	18µM	.	?	.	.	/
CCC(=O)Nc1cccc(NC(=S)NC(=O)c2ccc(C)cc2)c1	13µM	.	/	.	/	/
O=C(NC(=S)Nc1ccc(N2CCOCC2)c(Cl)c1)c1sc2ccccc2c1Cl	3.55µM	.	.	.	.	.
COc1ccc(NS(=O)(=O)c2ccc(N/N=C(\C)c3ccncc3)c([N+](=O)[O-])c2)cc1	.	.	.	.	6.31µM	/
CN(C)c1oc(-c2ccccc2[N+](=O)[O-])nc1C#N	10µM	.	/	/	/	/
COC(=O)c1cc(C#N)c(N(C)Cc2ccccc2)nc1C	?	.	.	.	?	.
CCNC(=S)NNC(=O)c1cc(-c2cc(C)ccc2C)nc2ccccc12	?	.	?	.	.	.
COc1ccc(C)cc1NC(=O)C(OC(=O)c1ccc([N+](=O)[O-])o1)c1ccccc1 (stereo not drawn)	18µM	.	.	.	.	/
N/C(=N\OC(=O)COc1ccc([N+](=O)[O-])cc1)c1ccncc1	.	.	/	.	/	/
CN1C(=S)N(c2ccccc2)C(=O)/C1=C/c1ccco1	13µM	.	.	.	.	/
SMILES	ALDH1A1 inh	NPSR antag	ALOX12 inhib	IMPase Li inh	HPGD block	IMPase cell inh
CC(C)C(N)C(=O)NC(Cc1c[nH]c2ccccc12)C(=O)O (stereo not drawn)	.	/	.	.	.	/
Cc1cc(C)cc(OCC(=O)NCC2CCCO2)c1 (stereo not drawn)	.	.	.	.	16µM	.
CCCC(C)C(=O)Nc1ccc(S(N)(=O)=O)cc1 (stereo not drawn)	.	.	/	.	/	/
CCC(=O)c1ccc(OCc2ccc(C(=O)OC)o2)c(OC)c1	?	.	.	.	22.4µM	.
Cc1ccc(S(=O)(=O)c2nc(-c3cccc(Br)c3)oc2N2CCCCCC2)cc1	/	/	/	/	/	.
COC(=O)c1ccc(/C=N/OCC(=O)NC2CCCCCCC2)cc1	.	?	.	.	28µM	.
CCOC(=O)c1cccc(S(=O)(=O)N(CCO)Cc2cc3cc(OC)c(OC)cc3[nH]c2=O)c1	?	.	.	.	.	.
O=c1c(-c2ccnn2-c2cccc(Cl)c2)cnc2n1CCS2	.	.	.	.	.	.
